Data from PubChem BioAssay (NCI).
About 79,000 compounds went through this panel and 15% of them were active in at least one assay; those are over-represented in the sample as a whole. Unmarked numbers belong to inactive results. Active and inactive are the calls of the source. Cut-off read from the data, not from the text of the source: active = growth inhibition above about 70%; inactive = the rest.

Legend:
[1] = NCI Yeast Anticancer Drug Screen. Data for the rad52 strain (AID 147);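 note: 0% = growth of vehicle-treated control cultures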; conditions: S. cerevisiae rad52 mutant growth inhibition, active compounds read high
Procedure, shortened: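 Vehicle-treated cultures served as the reference for growth inhibition of compound-exposed yeast bearing a DNA repair mutation.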

[2] = NCI Yeast Anticancer Drug Screen. Data for the wt1 strain (AID 149);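 note: 0% = growth of vehicle-treated wt1 cultures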; conditions: S. cerevisiae wt1 strain (SPY 50644) growth inhibition, active compounds read high
Procedure, shortened: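 Using yeast strain wt1, compound-induced growth inhibition was determined against vehicle-treated cultures.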

[3] = NCI Yeast Anticancer Drug Screen. Data for the rad50EPP+ strain (AID 151);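 note: 0% = growth of vehicle-treated control cultures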; conditions: S. cerevisiae rad50 mutant strain, active compounds read high
Procedure, shortened: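 In this screen, rad50EPP+ yeast were exposed to compounds. Growth inhibition was scored against vehicle-treated controls.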

[4] = NCI Yeast Anticancer Drug Screen. Data for the mgt1 strain (AID 153); conditions: S. cerevisiae mgt1 mutant growth inhibition, active compounds read high
Procedure, shortened: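 mgt1 strain exposed; growth vs vehicle control recorded as inhibition.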

[5] = NCI Yeast Anticancer Drug Screen. Data for the rad50 strain (AID 155);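 note: 0% = growth of vehicle-only cultures of the same strain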; conditions: S. cerevisiae rad50 strain growth inhibition, active compounds read high
Procedure, shortened: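 Relative growth inhibition (compound vs vehicle) was measured in yeast with a defined repair-gene alteration.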

[6] = NCI Yeast Anticancer Drug Screen. Data for the mec2-1 strain (AID 157); conditions: S. cerevisiae mec2-1 strain, active compounds read high
Procedure, shortened: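 Vehicle-treated cultures served as reference for growth inhibition of compound-exposed mec2-1 yeast.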

[7] = NCI Yeast Anticancer Drug Screen. Data for the rad14 strain (AID 159);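 note: 0% = growth of vehicle-treated control cultures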; conditions: S. cerevisiae rad14 strain growth inhibition, active compounds read high
Procedure, shortened: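 Screen for anticancer potential: a yeast strain altered in DNA damage repair is grown with compound, and reduced growth is quantified against vehicle controls.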

[8] = NCI Yeast Anticancer Drug Screen. Data for the sgs1 mgt1 strain (AID 161);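 note: 0% = growth of cultures given vehicle only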; conditions: S. cerevisiae sgs1 mgt1 strain, active compounds read high
Procedure, shortened: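 Genetically altered yeast, compound exposure, growth inhibition relative to vehicle.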

[9] = NCI Yeast Anticancer Drug Screen. Data for the CLN2oe strain (AID 163);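 note: 0% = growth of vehicle-only control cultures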; conditions: S. cerevisiae CLN2oe strain, active compounds read high
Procedure, shortened: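 Inhibition relative to vehicle-treated yeast is reported. Cells: strain with genetic alteration in cell-cycle control, grown with compound.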

[10] = NCI Yeast Anticancer Drug Screen. Data for the cln2 rad14 strain (AID 165);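 note: 0% = growth equal to vehicle treated cultures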; conditions: S. cerevisiae cln2 rad14 strain, active compounds read high
Procedure, shortened: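 Each compound was tested on cln2 rad14 yeast. Inhibition of growth was calculated against vehicle-exposed controls.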

[11] = NCI Yeast Anticancer Drug Screen. Data for the bub3 strain (AID 167); conditions: S. cerevisiae bub3 mutant strain, active compounds read high
Procedure, shortened: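 Screening used yeast with an engineered genetic alteration affecting cell cycle control. Compound-exposed cultures were compared with vehicle cultures, and reduced growth was taken as inhibition.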

[12] = NCI Yeast Anticancer Drug Screen. Data for the wt2 strain (AID 169);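 note: 0% = growth of vehicle-treated yeast cultures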; conditions: S. cerevisiae wt2 strain growth inhibition, active compounds read high
Procedure, shortened: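 Inhibition of yeast growth was determined after compound treatment, normalised to controls receiving only vehicle.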

[13] = NCI Yeast Anticancer Drug Screen. Data for the mlh1 strain (AID 171);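 note: 0% = growth of vehicle-treated control cultures of the same strain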; conditions: S. cerevisiae mlh1 strain growth inhibition, active compounds read high
Procedure, shortened: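 Vehicle-normalised growth inhibition of a repair- or checkpoint-altered yeast strain following compound treatment.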

[14] = NCI Yeast Anticancer Drug Screen. Data for the sgs1 strain (AID 173);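 note: 0% = growth of vehicle-only control cultures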; conditions: S. cerevisiae sgs1 mutant, active compounds read high
Procedure, shortened: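 Screen format: yeast with repair or checkpoint alterations, compound exposure, growth read relative to vehicle.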

[15] = NCI Yeast Anticancer Drug Screen. Data for the mlh1 rad18 strain (AID 175); conditions: S. cerevisiae mlh1 rad18 strain growth inhibition, active compounds read high
Procedure, shortened: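 Vehicle-treated cultures served as the reference for growth inhibition in a yeast strain carrying DNA damage repair alterations exposed to each compound.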

[16] = NCI Yeast Anticancer Drug Screen. Data for the rad18 strain (AID 177); conditions: S. cerevisiae rad18 mutant growth inhibition, active compounds read high
Procedure, shortened: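 Test articles were incubated with altered yeast defective in DNA damage repair. Results are given as inhibition of growth versus vehicle.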

[17] = at 5.0 µM (retest, dose inferred, filed as 0.5)
[18] = at 50.0 µM (retest, dose inferred, filed as 5.0)

Compound `O=Cc1ccccc1C=O` has a growth inhibition ([1]; at 1.2 µM) of -13%, a growth inhibition ([1]; at 3.7 µM) of -11% and a growth inhibition ([1]; at 11.0 µM) of -7%. For the same compound, the growth inhibition ([1]; at 33.0 µM) was 4%, the growth inhibition ([1]; at 100.0 µM) was 73% (active) and the growth inhibition ([2]; at 1.2 µM) was -35%. The growth inhibition ([2]; at 3.7 µM) was -31%, the growth inhibition ([2]; at 11.0 µM) was -17% and the growth inhibition ([2]; at 33.0 µM) was 0%. The growth inhibition ([2]; at 100.0 µM) was 90% (active), the growth inhibition ([3]; at 1.2 µM) was -8% and the growth inhibition ([3]; at 3.7 µM) was -13%. For the same compound, the growth inhibition ([3]; at 11.0 µM) was -2%, the growth inhibition ([3]; at 33.0 µM) was 6% and the growth inhibition ([3]; at 100.0 µM) was 34%. The growth inhibition ([4]; at 1.2 µM) was 4%, the growth inhibition ([4]; at 3.7 µM) was 9% and the growth inhibition ([4]; at 11.0 µM) was 20%. The growth inhibition ([4]; at 33.0 µM) was 36%, the growth inhibition ([4]; at 100.0 µM) was 91% (active) and the growth inhibition ([5]; at 1.2 µM) was 14%. For the same compound, the growth inhibition ([5]; at 3.7 µM) was 12%, the growth inhibition [5, 17] was -6% and the growth inhibition ([5]; at 11.0 µM) was 19%. It also gave a growth inhibition ([5]; at 33.0 µM) of 28%, a growth inhibition [5, 18] of 16% and a growth inhibition ([5]; at 50.0 µM) of 44.6%. The growth inhibition ([5]; at 100.0 µM) was 89% (active), the growth inhibition ([6]; at 1.2 µM) was -17% and the growth inhibition ([6]; at 3.7 µM) was -22%. The growth inhibition [6, 17] was -8%, the growth inhibition ([6]; at 11.0 µM) was -12% and the growth inhibition ([6]; at 33.0 µM) was 32%. The growth inhibition [6, 18] was 32%, the growth inhibition ([6]; at 50.0 µM) was 80.5% (active) and the growth inhibition ([6]; at 100.0 µM) was 90% (active). The growth inhibition ([7]; at 1.2 µM) was -17%, the growth inhibition ([7]; at 3.7 µM) was -12% and the growth inhibition ([7]; at 11.0 µM) was -8%. The growth inhibition ([7]; at 33.0 µM) was 23%, the growth inhibition ([7]; at 100.0 µM) was 86% (active) and the growth inhibition [8, 17] was -3%. For the same compound, the growth inhibition [8, 18] was 43%, the growth inhibition ([8]; at 50.0 µM) was 40.3% and the growth inhibition ([9]; at 1.2 µM) was 4%. It also gave a growth inhibition ([9]; at 3.7 µM) of 7%, a growth inhibition ([9]; at 11.0 µM) of 3% and a growth inhibition ([9]; at 33.0 µM) of 22%. For the same compound, the growth inhibition ([9]; at 100.0 µM) was 85% (active), the growth inhibition [10, 17] was 5% and the growth inhibition [10, 18] was 74% (active). The growth inhibition ([10]; at 50.0 µM) was 13.6%, the growth inhibition ([11]; at 1.2 µM) was 6% and the growth inhibition ([11]; at 3.7 µM) was 17%. For the same compound, the growth inhibition [11, 17] was -32%, the growth inhibition ([11]; at 11.0 µM) was 14% and the growth inhibition ([11]; at 33.0 µM) was 23%. The growth inhibition [11, 18] was 76% (active), the growth inhibition ([11]; at 50.0 µM) was 24.4% and the growth inhibition ([11]; at 100.0 µM) was 81% (active). It also gave a growth inhibition ([12]; at 1.2 µM) of -20%, a growth inhibition ([12]; at 3.7 µM) of -26% and a growth inhibition ([12]; at 11.0 µM) of -15%. The growth inhibition ([12]; at 33.0 µM) was -35%, the growth inhibition ([12]; at 100.0 µM) was 86% (active) and the growth inhibition ([13]; at 1.2 µM) was -6%. The growth inhibition ([13]; at 3.7 µM) was -5%, the growth inhibition ([13]; at 11.0 µM) was 1% and the growth inhibition ([13]; at 33.0 µM) was 36%. For the same compound, the growth inhibition ([13]; at 100.0 µM) was 84% (active), the growth inhibition ([14]; at 1.2 µM) was -19% and the growth inhibition ([14]; at 3.7 µM) was -25%. The growth inhibition ([14]; at 11.0 µM) was -15%, the growth inhibition ([14]; at 33.0 µM) was 2% and the growth inhibition ([14]; at 100.0 µM) was 72% (active). The growth inhibition [15, 17] was -23%, the growth inhibition [15, 18] was 48% and the growth inhibition ([15]; at 50.0 µM) was 82% (active). The growth inhibition ([16]; at 1.2 µM) was -4%, the growth inhibition ([16]; at 3.7 µM) was -5% and the growth inhibition ([16]; at 11.0 µM) was 0%. For the same compound, the growth inhibition ([16]; at 33.0 µM) was 26% and the growth inhibition ([16]; at 100.0 µM) was 88% (active).
